Our source for the cell viability values is the supplement of paper PMC8877412.

Counter-ions that a name gives are not always drawn. ± gives the uncertainty stated by the source.

The subject of this assay is NCC-PMP1-C1. As to the kind of experiment: cell viability relative to DMSO control; higher = less growth inhibition. Particulars: 10 µM; 72 h. The procedure: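 NCC-PMP1-C1 pseudomyxoma peritonei cells were seeded in 384-well plates coated with Matrigel and MEF (1e4 cells). Viability was read after 72 h by CCK-8 and expressed as % of the DMSO control, mean ± SD of duplicates.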
As usually defined, the cell viability is a read-out of living cells in per cent, often relative to untreated cells. Take `COc1cc2nccc(Oc3ccc(NC(=O)NC4CC4)c(Cl)c3)c2cc1C(N)=O` [Lenvatinib (E7080)]: the cell viability is 69.6 ± 2%.

Take `C=C1C[C@@H]2CC[C@@]34C[C@H]5O[C@H]6[C@@H](O3)[C@H]3O[C@H](CC[C@@H]3O[C@H]6[C@H]5O4)CC(=O)C[C@@H]3[C@@H](OC)[C@@H](C[C@H](O)CN)O[C@H]3C[C@H]3O[C@@H](CC[C@@H]1O2)C[C@@H](C)C3=C` [Eribulin]: the cell viability is 53.95 ± 0.3%.

Consider `COc1cc(Nc2c(C#N)cnc3cc(OCCCN4CCN(C)CC4)c(OC)cc23)c(Cl)cc1Cl` [Bosutinib (SKI-606)], for which the cell viability was determined as 52.4 ± 0.73%.

As to `CS(=O)(=O)CCNCc1ccc(-c2ccc3ncnc(Nc4ccc(OCc5cccc(F)c5)c(Cl)c4)c3c2)o1`, the cell viability came to 51.2 ± 7.9%.

As for `CCC[C@@H]1C[C@@H](C(=O)N[C@@H]([C@H]2O[C@H](SC)[C@H](O)[C@@H](O)[C@H]2O)[C@@H](C)O)N(C)C1` [Lincomycin HCl], the cell viability is 74.4 ± 15%.

In the case of `COC(=O)C1=C(C#N)NC(C)=C(C(=O)OC(C)C)C1c1cccc([N+](=O)[O-])c1` (stereo not given) [Nilvadipine], the cell viability turned out to be 82.8 ± 3.3%.

As for `COc1cc2ncnc(Nc3ccc(F)c(Cl)c3)c2cc1OCCCN1CCOCC1` [Gefitinib(ZD1839)], the cell viability is 85.16 ± 0.73%.

Take `COc1nc(N)nc2c1ncn2[C@@H]1O[C@H](CO)[C@@H](O)[C@@H]1O` [Nelarabine]: the cell viability came to 127 ± 21%.

As to `CCS(=O)(=O)N1CCN(c2ccc(Nc3ncc(C(N)=O)c(NC4CC4)n3)cc2)CC1`, the cell viability came out at 71.8 ± 3.5%.

With `C#Cc1cccc(Nc2ncnc3cc(OCCOC)c(OCCOC)cc23)c1` [Erlotinib HCl (OSI-744)], the cell viability was 74.6 ± 2.7%.

For the compound `CCOc1cc(C(C)(C)C)ccc1C1=N[C@@](C)(c2ccc(Cl)cc2)[C@@](C)(c2ccc(Cl)cc2)N1C(=O)N1CCN(CCCS(C)(=O)=O)CC1`, the cell viability is 52.5 ± 3.1%.

Take `Cn1nnc2c(C(N)=O)ncn2c1=O` [Temozolomide]: the cell viability stood at 118 ± 5.8%.

Consider `Cc1ccc(Nc2nccc(N(C)c3ccc4c(C)n(C)nc4c3)n2)cc1S(N)(=O)=O`, for which the cell viability was 72.5 ± 0.73%.

Turning to `CCCCC1C(=O)N(c2ccccc2)N(c2ccccc2)C1=O` [Phenylbutazone], the cell viability amounted to 119 ± 5.4%.

With `CCCS(=O)(=O)Nc1ccc(F)c(C(=O)c2c[nH]c3ncc(-c4ccc(Cl)cc4)cc23)c1F` [Vemurafenib (PLX4032, RG7204)], the cell viability is -12.5 ± 0.2%.

Turning to `Nc1ccn([C@@H]2O[C@H](CO)[C@@H](O)C2(F)F)c(=O)n1` [Gemcitabine HCl], the cell viability came to 67.5 ± 15%.

In the case of `COC(=O)C[C@](O)(CCCC(C)(C)O)C(=O)O[C@@H]1C(OC)=C[C@]23CCCN2CCc2cc4c(cc2[C@H]13)OCO4` [Homoharringtonine], the cell viability was -1.02 ± 0.42%.

Consider `CNC(=O)c1ccc(-c2cnc3ncc(Cc4ccc5ncccc5c4)n3n2)cc1F`, for which the cell viability amounted to 108 ± 9.8%.

Regarding `Nc1nc2[nH]cnc2c(=S)[nH]1` [Thioguanine], the cell viability amounted to 88.9 ± 9.4%.

As for `CNC(=O)c1cc(Oc2ccc(NC(=O)Nc3ccc(Cl)c(C(F)(F)F)c3)c(F)c2)ccn1` [Regorafenib (BAY 73-4506)], the cell viability is 147 ± 11%.

For `COc1cc2/c(=N/c3ccc(Br)cc3F)nc[nH]c2cc1OCC1CCN(C)CC1` [Vandetanib (ZD6474)], the cell viability stood at 54.7 ± 4.9%.

Consider `O=C(O)C(=O)O.[NH-][C@@H]1CCCC[C@H]1[NH-].[Pt+2]` [Oxaliplatin], for which the cell viability turned out to be 103 ± 15%.

`CC(C)C[C@H](NC(=O)[C@H](Cc1ccccc1)NC(=O)c1cnccn1)B(O)O` [Bortezomib (PS-341)]: the cell viability is -0.129 ± 0.47%.

Turning to `CC(=O)O[C@]1(C(C)=O)CC[C@H]2[C@@H]3C=C(C)C4=CC(=O)CC[C@]4(C)[C@H]3CC[C@@]21C` [Megestrol Acetate], the cell viability amounted to 91.4 ± 16%.

`CCN1CCN(c2ccc(Nc3cc(N(C)C(=O)Nc4c(Cl)c(OC)cc(OC)c4Cl)ncn3)cc2)CC1`: the cell viability turned out to be 56.5 ± 0.47%.

`CN1c2cc(O)c(N=NC(N)=O)cc2CC1S(=O)(=O)O` (stereo not given) [Carbazochrome sodium sulfonate (AC-17)]: the cell viability came to 90.4 ± 9.1%.

Consider `Clc1ccc(Nc2nnc(Cc3ccncc3)c3ccccc23)cc1` [Vatalanib (PTK787) 2HCl], for which the cell viability stood at 84.5 ± 1.8%.

On to `CCCCNC(=O)NS(=O)(=O)c1ccc(C)cc1` [Tolbutamide], for which the cell viability turned out to be 96.4 ± 6.1%.

For the compound `Nc1nnc(-c2cccc(Cl)c2Cl)c(N)n1` [Lamotrigine], the cell viability stood at 102.9 ± 0.8%.

For `Cc1ccc(-c2cc(C(F)(F)F)nn2-c2ccc(S(N)(=O)=O)cc2)cc1` [Celecoxib], the cell viability is 99.99 ± 0.53%.

Take `O=S(=O)(O)CCS` [Mesna]: the cell viability was -9.24%.

On to `O=C(O)CCCN1CCC(O[C@@H](c2ccc(Cl)cc2)c2ccccn2)CC1` [Bepotastine Besilate], for which the cell viability stood at 2.73 ± 16%.

For `O=[n+]1c(CBr)c(CBr)n([O-])c2ccccc21` [Conoidin A], the cell viability stood at 112 ± 22%.

Take `Nc1ccn([C@@H]2O[C@H](CO)[C@@H](O)[C@@H]2O)c(=O)n1` [Cytosine β-D-arabinofuranoside hydrochloride]: the cell viability turned out to be 74.2 ± 10%.

On to `O=C(/C=C/c1cccc(S(=O)(=O)Nc2ccccc2)c1)NO` [Belinostat (PXD101)], for which the cell viability is 7.52 ± 0.13%.

On to `CC(C)C(=O)Nc1ccc([N+](=O)[O-])c(C(F)(F)F)c1` [Flutamide], for which the cell viability was determined as 74 ± 38%.

As for `COc1c2occc2cc2ccc(=O)oc12` [Methoxsalen], the cell viability worked out at 92.6 ± 16%.

Turning to `Cc1cccc(N(C)C(=S)Oc2ccc3ccccc3c2)c1` [Tolnaftate], the cell viability is 101 ± 19%.

For `CCc1c2c(nc3ccc(OC(=O)N4CCC(N5CCCCC5)CC4)cc13)-c1cc3c(c(=O)n1C2)COC(=O)[C@]3(O)CC` [Irinotecan HCl Trihydrate], the cell viability came out at 101 ± 4.5%.

Regarding `COc1cc(OC)cc(N(CCNC(C)C)c2ccc3ncc(-c4cnn(C)c4)nc3c2)c1` [Erdafitinib], the cell viability was determined as 59.1 ± 2.4%.
